Source: ChEMBL document CHEMBL3433997, “St. Jude Leishmania screening dataset” (2016)

Target: Hexose transporter 1 (Plasmodium falciparum) (UniProt O97467)
Test: ST_JUDE_LEISH: Cytotoxicity at 2uM final concentration against transgenic Leishmania Mexicana promastigotes LmPfHT that are glucose transport deficient and complemented with the Plasmodium falciparum hexose transporter. Activity is measured by DNA content using SYBR green in vitro
Assay type: functional

SMILES	inhibition [%]
Cc1ccc(-c2ccc(Cl)cc2Oc2cnc(N)nc2N)o1	2.44
CCN1CCN(c2cc(C)c3cc(NC(=O)c4ccc(C(C)(C)C)cc4)ccc3n2)CC1	2.13
CN1CCC=C(C(=O)NCC(C)(C)c2nc(-c3ccc(Cl)c(O)c3)c(-c3ccncc3)[nH]2)C1	9.88
C#CC(C)(CO)N1CCCC1 (stereo not given)	4.77
O=C(N[C@@H](Cc1ccccc1)C(=O)NC1CCCCCC1)c1ccc(O)c(-c2cccc(C(F)(F)F)c2)c1	4.69
CC(C)c1ncc(-c2ccncc2)c(C2CCC(CNC(=O)c3ccncc3)CC2)n1 (stereo not given)	-0.19
COc1ccc(-c2nc(NC(=O)CSc3ccc([N+](=O)[O-])cc3)sc2C)cc1	-0.37
Cc1c(Cl)cccc1S(=O)(=O)Nc1cccc(CCN2CCC(N3CCCCC3)CC2)c1	4.32
O=[N+]([O-])c1ccccc1/C=N/Nc1ccnc2ccc(C(F)(F)F)cc12	2.42
CCCN(CCC)C(=O)c1cc(C(=O)N[C@@H](Cc2ccccc2)[C@H](O)CNC2CC2)cc(N2CCCCS2(=O)=O)c1	2.88
COc1cc(NC(=O)c2cccs2)c(C(=O)NCc2ccc(C)cc2)cc1OC	4.22
O=C(Nc1ccc(-c2nc3ccccc3[nH]2)cc1)c1cccc(S(=O)(=O)N2CCOCC2)c1	5.13
CC(C)(CNC(=O)[C@@H]1CCCCN1)c1nc(-c2ccc(Cl)c(O)c2)c(-c2ccncc2)[nH]1	2.19
CNCCNc1nccc(N2CCc3ncnc(Nc4ccc(OCc5cccc(F)c5)c(Cl)c4)c3C2)n1	5
Nc1nccc2ccc(-c3ccncc3)cc12	7.14
O=C(Nc1ccc(Br)cc1)c1cc(Br)ccc1NS(=O)(=O)c1cc(C(F)(F)F)cc(C(F)(F)F)c1	0.04
COc1ccc(O)c(Cc2cnc3nc(N)[nH]c(=O)c3c2C)c1	0.5
CC1(C)N=C(N)N=C(Nc2ccc(Cl)cc2)N1	14.3
CN(C)c1ccc(-c2nnc(Sc3ccc(C#N)c([N+](=O)[O-])c3)n2Cc2ccco2)cc1	2.83
CCOc1ccc(C(=O)N2CCOC(CCN3CCC(c4ccccc4)CC3)(c3ccc(Cl)c(Cl)c3)C2)cc1 (stereo not given)	3.91

SMILES	inhibition [%]
CCN(CCCN1CCCCC1)c1cc(C)nc(Nc2cccc3c2CCCC3)n1	2.39
O=C(Nc1cccc(-c2cccc(-c3nc4ccccc4[nH]3)c2)c1)Nc1ccc2c(c1)OCO2	4.48
O=C(NCCCCN1CCC(c2ccc3ccccc3c2O)CC1)c1ccc(NC(=O)c2ccc(Cl)cc2)cc1	1.46
CCSc1ccccc1COc1c(C)nc(N)nc1N	6.09
CCNC(=O)Nc1ccc(-c2cnc(N)c(-c3nc4ccc(OC)cc4[nH]3)c2)cc1	4.42
Cc1nc(N)nc(N)c1-c1cc(Cl)c(Cl)c(Cl)c1	0.89
CC(C)(C)C(=O)Oc1ccc(CC2NCCc3cc(OC(=O)C(C)(C)C)c(OC(=O)C(C)(C)C)cc32)cc1OC(=O)C(C)(C)C (stereo not given)	9.32
CC(=O)Nc1ccc(CN2CCc3ccc(NS(=O)(=O)c4ccc(-c5cccc(C(F)(F)F)c5)cc4)cc3CC2)s1	2.18
CN1CCCC1CCOc1ccc2c(c1)N(C(=O)Nc1cc(Br)cc(C(F)(F)F)c1)CC2 (stereo not given)	-2.4
Cc1cccc2nc(-c3ccc(-c4ccc(NC(=O)Nc5ccsc5)cc4)cc3)[nH]c12	-0.26
Cc1cccc(-c2nn(-c3ccccc3)c3[nH]c(=O)c(CNC4CCCC4)cc23)c1	2.39
CCNc1cc(C(=O)N[C@@H](Cc2ccccc2)[C@H](O)CNCc2cc(OC)cc(OC)c2)cc(N2CCCC2=O)c1	9.03
Nc1cccc(CNCc2cccc(-c3cccc(-c4nc5cc(C(F)(F)F)ccc5[nH]4)c3)c2)c1	-0.22
CCCCSc1c(CNCCCCCCNCc2ccc3ccccc3c2SCCCC)ccc2ccccc12	5.83
Cc1cccc2nc(-c3cccc(-c4cccc(NC(=O)CNC(=O)c5ccc(O)cc5)c4)c3)[nH]c12	-0.56
CC(C)CC(=O)NC1CCN(Cc2c(-c3cccs3)nc3ccccc3c2C(=O)N[C@@H](C)C2CCCCC2)CC1	4.72
Clc1ccc2c(NCc3ccccn3)ccnc2c1	10.9
COc1ccc(OC)c(-c2cccc(-c3cccc(NC(=O)c4ccc([N+](=O)[O-])o4)c3)n2)c1	9.55
COc1cc2ccccc2cc1CCNCCCCNCCc1cc2ccccc2cc1OC	82.7
Cn1cnc2c(SCc3ccc(OCc4ccccc4)cc3)ncnc21	4.19

Target: Glucose transporter (Leishmania mexicana) (UniProt O61059)
Test: ST_JUDE_LEISH: Cytotoxicity at 2uM final concentration against transgenic Leishmania Mexicana promastigotes LmGT2 that are glucose transport deficient and complemented with the L. Mexicana glucose transporter 2. Activity is measured by DNA content using SYBR green in vitro
Assay type: functional

SMILES	inhibition [%]
Cc1ccc(-c2ccc(Cl)cc2Oc2cnc(N)nc2N)o1	0.26
CCN1CCN(c2cc(C)c3cc(NC(=O)c4ccc(C(C)(C)C)cc4)ccc3n2)CC1	1.59
CN1CCC=C(C(=O)NCC(C)(C)c2nc(-c3ccc(Cl)c(O)c3)c(-c3ccncc3)[nH]2)C1	7.7
C#CC(C)(CO)N1CCCC1 (stereo not given)	1.64
O=C(N[C@@H](Cc1ccccc1)C(=O)NC1CCCCCC1)c1ccc(O)c(-c2cccc(C(F)(F)F)c2)c1	0.57
CC(C)c1ncc(-c2ccncc2)c(C2CCC(CNC(=O)c3ccncc3)CC2)n1 (stereo not given)	1.87
COc1ccc(-c2nc(NC(=O)CSc3ccc([N+](=O)[O-])cc3)sc2C)cc1	-1.33
Cc1c(Cl)cccc1S(=O)(=O)Nc1cccc(CCN2CCC(N3CCCCC3)CC2)c1	2.25
O=[N+]([O-])c1ccccc1/C=N/Nc1ccnc2ccc(C(F)(F)F)cc12	0.08
CCCN(CCC)C(=O)c1cc(C(=O)N[C@@H](Cc2ccccc2)[C@H](O)CNC2CC2)cc(N2CCCCS2(=O)=O)c1	1.62
COc1cc(NC(=O)c2cccs2)c(C(=O)NCc2ccc(C)cc2)cc1OC	7.02
O=C(Nc1ccc(-c2nc3ccccc3[nH]2)cc1)c1cccc(S(=O)(=O)N2CCOCC2)c1	4.05
CC(C)(CNC(=O)[C@@H]1CCCCN1)c1nc(-c2ccc(Cl)c(O)c2)c(-c2ccncc2)[nH]1	1.02
CNCCNc1nccc(N2CCc3ncnc(Nc4ccc(OCc5cccc(F)c5)c(Cl)c4)c3C2)n1	2.3
Nc1nccc2ccc(-c3ccncc3)cc12	6.25
O=C(Nc1ccc(Br)cc1)c1cc(Br)ccc1NS(=O)(=O)c1cc(C(F)(F)F)cc(C(F)(F)F)c1	-0.28
COc1ccc(O)c(Cc2cnc3nc(N)[nH]c(=O)c3c2C)c1	4.01
CC1(C)N=C(N)N=C(Nc2ccc(Cl)cc2)N1	11.4
CN(C)c1ccc(-c2nnc(Sc3ccc(C#N)c([N+](=O)[O-])c3)n2Cc2ccco2)cc1	0.63
CCOc1ccc(C(=O)N2CCOC(CCN3CCC(c4ccccc4)CC3)(c3ccc(Cl)c(Cl)c3)C2)cc1 (stereo not given)	4.6

SMILES	inhibition [%]
CCN(CCCN1CCCCC1)c1cc(C)nc(Nc2cccc3c2CCCC3)n1	1.57
O=C(Nc1cccc(-c2cccc(-c3nc4ccccc4[nH]3)c2)c1)Nc1ccc2c(c1)OCO2	1.05
O=C(NCCCCN1CCC(c2ccc3ccccc3c2O)CC1)c1ccc(NC(=O)c2ccc(Cl)cc2)cc1	0.92
CCSc1ccccc1COc1c(C)nc(N)nc1N	2.41
CCNC(=O)Nc1ccc(-c2cnc(N)c(-c3nc4ccc(OC)cc4[nH]3)c2)cc1	3.1
Cc1nc(N)nc(N)c1-c1cc(Cl)c(Cl)c(Cl)c1	1.22
CC(C)(C)C(=O)Oc1ccc(CC2NCCc3cc(OC(=O)C(C)(C)C)c(OC(=O)C(C)(C)C)cc32)cc1OC(=O)C(C)(C)C (stereo not given)	7.65
CC(=O)Nc1ccc(CN2CCc3ccc(NS(=O)(=O)c4ccc(-c5cccc(C(F)(F)F)c5)cc4)cc3CC2)s1	3.46
CN1CCCC1CCOc1ccc2c(c1)N(C(=O)Nc1cc(Br)cc(C(F)(F)F)c1)CC2 (stereo not given)	-2.02
Cc1cccc2nc(-c3ccc(-c4ccc(NC(=O)Nc5ccsc5)cc4)cc3)[nH]c12	-0.35
Cc1cccc(-c2nn(-c3ccccc3)c3[nH]c(=O)c(CNC4CCCC4)cc23)c1	-0.29
CCNc1cc(C(=O)N[C@@H](Cc2ccccc2)[C@H](O)CNCc2cc(OC)cc(OC)c2)cc(N2CCCC2=O)c1	6.42
Nc1cccc(CNCc2cccc(-c3cccc(-c4nc5cc(C(F)(F)F)ccc5[nH]4)c3)c2)c1	1.43
CCCCSc1c(CNCCCCCCNCc2ccc3ccccc3c2SCCCC)ccc2ccccc12	0.58
Cc1cccc2nc(-c3cccc(-c4cccc(NC(=O)CNC(=O)c5ccc(O)cc5)c4)c3)[nH]c12	-0.5
CC(C)CC(=O)NC1CCN(Cc2c(-c3cccs3)nc3ccccc3c2C(=O)N[C@@H](C)C2CCCCC2)CC1	4.36
Clc1ccc2c(NCc3ccccn3)ccnc2c1	4.77
COc1ccc(OC)c(-c2cccc(-c3cccc(NC(=O)c4ccc([N+](=O)[O-])o4)c3)n2)c1	3.3
COc1cc2ccccc2cc1CCNCCCCNCCc1cc2ccccc2cc1OC	104
Cn1cnc2c(SCc3ccc(OCc4ccccc4)cc3)ncnc21	6.37
